The source made the active and inactive calls.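 How the source made its calls, unless noted: active means compounds giving at least 50% inhibition in the cell-based MKP-3 phosphatase rescue imaging test; inactive means the rest.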
Assays:
[1] = inhibitors of TNFa-induced NFkB p65 translocation, primary screen, imaging, HUVEC, MLSMR starter and 10KST1 sets (AID 438;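 active means inhibition above 20% together with a positive visual image hit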;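 further: compound added about 3h40 before a 20 min TNFalpha stimulation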;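 on inhibition: signal is the nuclear over cytoplasmic p65 intensity ratio per well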); conditions: HUVEC TNFa-induced p65 nuclear translocation; cell count: measured here: nuclei count (cytotoxicity indicator), at 2.08 µM; inhibition: at 2 µM, stronger effect = higher value, 0% TNFa-plus-vehicle, 100% no-TNFa wells
[2] = reduction of polyQ htt aggregates in cells – imaging, exon1htt(103Q)mCFP cells, high-content imaging, primary screen (AID 483;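 active means visual image review flags a hit and inhibition of aggregation exceeds 20%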;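 further: compound exposure lasted 3 days before fixation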;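 on nuclei count: percent of the per-plate median nuclei count of sample wells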); conditions: exon1htt(103Q)mCFP cell line, aggregate imaging, at 2 µM; inhibition of aggregation: stronger effect = higher value; nuclei count: measured here: cell count, toxicity
[3] = endothelial E-selectin expression blockers – imaging, HUVEC, immunofluorescence, MLSMR starter and 10KST1 sets, primary screen (AID 487;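 active means visually confirmed hit in the image check and inhibition above 20%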;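 on inhibition: signal is fraction of cell area covered by stained E-selectin grains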;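 on nuclei count: 100% = median nuclei count of all wells on the same plate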); conditions: HUVEC TNFalpha-induced E-selectin immunofluorescence imaging, at 2 µM; inhibition: stronger effect = higher value; nuclei count: measured here: cell number, toxicity
[4] = Primary imaging screen for DUSP6 inhibitors that restore phospho-Erk in transfected HeLa cells, chemical complementation (AID 609); conditions: HeLa MKP-3 transfected, phospho-Erk imaging KS statistic, at 10 µM, cells stimulated with TPA for 15 min;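 on inhibition: phospho-Erk level distribution per well compared with pooled transfected vehicle control wells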
[5] = target: Dual specificity protein phosphatase 6 (Homo sapiens) (UniProt Q16828); experiment: as above; conditions: HeLa MKP-3 transfected, phospho-Erk imaging KS statistic; at 10 µM; stronger effect = higher value; cells stimulated with TPA for 15 min
Sequence of Dual specificity protein phosphatase 6 (Homo sapiens) (Q16828 whole entry, looked up): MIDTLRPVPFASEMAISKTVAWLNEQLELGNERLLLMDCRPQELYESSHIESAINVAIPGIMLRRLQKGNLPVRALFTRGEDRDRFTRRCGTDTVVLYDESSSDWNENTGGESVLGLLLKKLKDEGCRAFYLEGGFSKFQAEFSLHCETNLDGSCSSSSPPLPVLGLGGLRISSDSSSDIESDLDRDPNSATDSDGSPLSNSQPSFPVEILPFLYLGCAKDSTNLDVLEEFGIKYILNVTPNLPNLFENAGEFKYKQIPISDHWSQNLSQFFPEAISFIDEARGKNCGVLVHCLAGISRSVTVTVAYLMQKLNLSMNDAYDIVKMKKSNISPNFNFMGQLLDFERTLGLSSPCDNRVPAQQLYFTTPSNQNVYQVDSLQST

[6] = target: Voltage-gated potassium channel subunit beta-2 (Rattus norvegicus) (UniProt P62483); experiment: inhibitors of rat Kvbeta2 reductase activity – biochemical, NADPH fluorescence, primary screen (AID 622;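 active means fluorescence slope higher than the sample average by over 3 SD, cut at about -0.22 in these data, passing the limit was not always enough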;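 further: slope of raw intensity against log time taken from 70 to 1610 s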); conditions: recombinant KvBeta, 4-cyanobenzaldehyde reduction, at 10 µM, stronger effect = higher value
Sequence of Voltage-gated potassium channel subunit beta-2 (Rattus norvegicus) (P62483 whole entry, looked up): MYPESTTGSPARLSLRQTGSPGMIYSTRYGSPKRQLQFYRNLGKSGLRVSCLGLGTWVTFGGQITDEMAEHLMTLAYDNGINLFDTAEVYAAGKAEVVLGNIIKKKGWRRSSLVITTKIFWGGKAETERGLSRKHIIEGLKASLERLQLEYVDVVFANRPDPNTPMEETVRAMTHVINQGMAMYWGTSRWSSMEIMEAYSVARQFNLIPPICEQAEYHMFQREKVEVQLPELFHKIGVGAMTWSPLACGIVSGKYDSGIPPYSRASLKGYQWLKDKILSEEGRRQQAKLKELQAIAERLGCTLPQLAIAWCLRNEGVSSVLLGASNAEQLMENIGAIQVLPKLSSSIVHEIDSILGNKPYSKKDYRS

[7] = target: Voltage-gated potassium channel subunit beta-2 (Rattus norvegicus) (UniProt P62483); experiment: enhancers of rat Kvbeta2 NADPH turnover – biochemical, NADPH fluorescence, primary screen (AID 623;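 active means NADPH fluorescence slope more negative than the mean of all samples by about 3 SD, 99.7% confidence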;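 further: fluorescence intensity change per second fitted from 20 to 320 s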); conditions: Recombinant KvBeta, NADPH fluorescence decrease slope, 10 min; at 10 µM; stronger effect = lower value
[8] = target: Alpha-2C adrenergic receptor (Homo sapiens) (UniProt P18825); experiment: compounds altering alpha2C-coupled GIRK flux – cell-based, HEK293 alpha2C/GIRK1/2, thallium flux, primary screen (AID 624;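 active means fluorescence slope after compound addition differing from the mean of all screened samples at 99.7% confidence, in either direction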;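 further: slope of fluorescence ratio to pre-addition baseline per second over 15 to 24 s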); conditions: thallium flux BTC fluorescence, at 10 µM, actives lie on both sides
Sequence of Alpha-2C adrenergic receptor (Homo sapiens) (P18825 whole entry, looked up): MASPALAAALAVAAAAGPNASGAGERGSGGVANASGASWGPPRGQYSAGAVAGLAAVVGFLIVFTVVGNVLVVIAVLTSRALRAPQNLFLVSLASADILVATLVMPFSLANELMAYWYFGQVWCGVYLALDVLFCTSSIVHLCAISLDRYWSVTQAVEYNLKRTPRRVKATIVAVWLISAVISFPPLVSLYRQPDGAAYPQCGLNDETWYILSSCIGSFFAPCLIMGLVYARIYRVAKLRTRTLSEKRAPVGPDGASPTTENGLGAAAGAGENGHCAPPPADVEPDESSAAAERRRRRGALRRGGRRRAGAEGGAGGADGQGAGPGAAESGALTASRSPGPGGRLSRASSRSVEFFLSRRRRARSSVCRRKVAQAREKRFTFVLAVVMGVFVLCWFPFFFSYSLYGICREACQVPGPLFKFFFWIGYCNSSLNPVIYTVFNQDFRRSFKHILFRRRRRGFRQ

[9] = target: Muscarinic acetylcholine receptor M4 (Homo sapiens) (UniProt P08173); experiment: M4-linked GIRK flux change, two-sided – cell-based, HEK293 M4/GIRK, thallium flux, BTC-AM, M4 allosteric agonist project, primary screen (AID 625;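 active means fluorescence slope after compound addition differing from the mean of all tested samples at 99.7% confidence, mostly higher but some lower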;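 further: thallium influx through GIRK channels coupled to M4 in HEK293 cells with BTC-AM dye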); conditions: at 10 µM, actives lie on both sides
Sequence of Muscarinic acetylcholine receptor M4 (Homo sapiens) (P08173 whole entry, looked up): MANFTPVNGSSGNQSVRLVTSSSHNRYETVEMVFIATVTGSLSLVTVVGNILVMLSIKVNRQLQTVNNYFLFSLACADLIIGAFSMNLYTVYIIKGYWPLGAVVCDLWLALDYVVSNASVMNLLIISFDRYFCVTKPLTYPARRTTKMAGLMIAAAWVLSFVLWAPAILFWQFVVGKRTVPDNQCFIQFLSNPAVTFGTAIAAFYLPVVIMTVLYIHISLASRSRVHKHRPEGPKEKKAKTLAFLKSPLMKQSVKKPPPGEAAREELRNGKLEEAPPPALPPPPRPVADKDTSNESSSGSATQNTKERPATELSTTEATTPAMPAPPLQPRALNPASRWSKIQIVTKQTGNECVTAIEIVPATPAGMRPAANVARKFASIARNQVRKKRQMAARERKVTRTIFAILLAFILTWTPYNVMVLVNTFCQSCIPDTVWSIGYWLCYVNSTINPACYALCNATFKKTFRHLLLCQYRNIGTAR

[10] = inhibitors of larval lipid processing in zebrafish, primary screen, whole organism, PED6 fluorescence, gall bladder and intestine (AID 686;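 active means a full or partial loss of lipid-probe fluorescence in the fish gall bladder, intestine or both, judged by eye; inactive means no fluorescence loss, or compound toxic to the fish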;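 further: larvae 5 to 7 days old with five fish per well; signal comes from phospholipase A2 cleavage of quenched PED6 carried via bile; overnight exposure to compound and PED6 before scoring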); conditions: Zebrafish larvae PED6 lipid processing, fluorescence scoring; screened at 20 µM (by protocol)
[11] = loss of swimming-algae plug formation – whole organism, Chlamydomonas reinhardtii, WT vs cilia-less mutant, absorbance, 96-well, primary screen (AID 463189;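 active means inhibition at or above 50% relative to wild type and mutant plate controls; inactive means inhibition below 50%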;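 further: 0% = wild type cc124 cells in DMSO and 100% = ciliumless bld1 mutant cells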); conditions: Chlamydomonas reinhardtii gravitaxis, OD600 absorbance, 2 days; at 10 µM; stronger effect = higher value
[12] = blockers of RIG-like receptor reporter activation – cell-based, Sendai virus stimulus, luciferase, 10K MLSCN set, TLR/RLR signaling modifier project, primary screen (AID 602276;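 active means inhibition at or above 50% at 10 µM; inactive means inhibition below 50%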;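 further: firefly luciferase from ISG56 promoter only with Renilla not read in this screen; 0% = Sendai virus plus DMSO and 100% = medium plus DMSO without virus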); conditions: HEK293 RL24 IRF3 luciferase reporter, at 10 µM, stronger effect = higher value
[13] = TLR3 IRF3 reporter activation blockers – cell-based, poly I:C stimulus, luciferase, 10K MLSCN set, primary screen (AID 602277;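 active means inhibition of the reporter signal at or above 50%; inactive means inhibition below 50%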); conditions: HEK293-TLR3 RL24 IRF3 luciferase reporter, at 10 µM, stronger effect = higher value
[14] = measured here: cell density z-score
[15] = measured here: nuclear c-Myc green intensity z-score
[16] = measured here: nuclear pErk red intensity z-score, stronger effect = higher value

SMILES	cell count [1]	inhibition [1]	inhibition of aggregation [2]	nuclei count [2] [%]	inhibition [3]	nuclei count [3] [%]	z-score [4, 14]	z-score [4, 15]	z-score [4, 16]	inhibition [5]	fluorescence slope [6]	NADPH fluorescence slope [7]	slope [8]	fluorescence slope [9]	outcome [10]	inhibition [11]	inhibition [12]	inhibition [13]
CC(=O)Nc1ccc(-c2cc3ccccc3o2)cc1	572	-3.8% (inactive)	-5.2% (inactive)	112	11% (inactive)	138	-0.412	2.18	0.0674	-0.233% (inactive)	-0.468 (inactive)	-0.00011 (inactive)	0.00496 (inactive)	0.00556 (inactive)	inactive	17.4% (inactive)	-24.7% (inactive)	-112% (inactive)
CC(C)C(=O)N1CCN(c2nc(-c3ccccc3)c3c(c2C#N)CCCC3)CC1	615	-2.8% (inactive)	0.5% (inactive)	89.1	-17.1% (inactive)	122	0.333	0.332	-0.342	-7.67% (inactive)	-0.377 (inactive)	-9.2e-05 (inactive)	0.0045 (inactive)	0.00499 (inactive)	inactive	5.67% (inactive)	-7.38% (inactive)	17.9% (inactive)
CCCCCC1CC(CC#CCN2CCOCC2)C(=O)O1 (configuration not stated)	620	-2.8% (inactive)	10.5% (inactive)	90.2	-6.1% (inactive)	128	0.645	-0.292	0.592	3.49% (inactive)	-0.452 (inactive)	-4.2e-05 (inactive)	0.00528 (inactive)	0.00481 (inactive)	inactive	-4.86% (inactive)	-1.94% (inactive)	10.9% (inactive)
O=C(O)CC1Sc2nc3ccccc3n2C1=O (configuration not stated)	532	-9% (inactive)	-11.5% (inactive)	89	-22.4% (inactive)	116	-0.312	-0.637	-0.43	15.9% (inactive)	-0.49 (inactive)	-1.3e-05 (inactive)	0.00572 (inactive)	0.00487 (inactive)	inactive	27.7% (inactive)	13.8% (inactive)	12.9% (inactive)
Cc1cc(NCC2CCCO2)n2c(nc3ccccc32)c1C#N (configuration not stated)	481	-3.7% (inactive)	16.3% (inactive)	95.7	-9.7% (inactive)	113	-1.71	1	0.144	1.48% (inactive)	-0.356 (inactive)	-1.1e-05 (inactive)	0.00569 (inactive)	0.00588 (inactive)	inactive	-17.8% (inactive)	16.8% (inactive)	15.3% (inactive)
CN1CCN(c2nc3c(c(=O)n(C)c(=O)n3C)n2Cc2cccc3ccccc23)CC1	371	4.9% (inactive)	6.9% (inactive)	109	-77.4% (inactive)	102	-0.546	-0.191	0.82	-13.1% (inactive)	-0.457 (inactive)	-6.9e-05 (inactive)	0.00582 (inactive)	0.0044 (inactive)	inactive	28.5% (inactive)	9.16% (inactive)	19.8% (inactive)
CCCc1nc(N2CCOCC2)c(C#N)c2c1CCCC2	496	-5.5% (inactive)	-8.4% (inactive)	89.6	-58.9% (inactive)	128	-0.193	0.212	-0.0343	5.35% (inactive)	-0.436 (inactive)	-0.000102 (inactive)	0.00439 (inactive)	0.00443 (inactive)	inactive	-4.21% (inactive)	19.9% (inactive)	22.6% (inactive)
COc1cccc(C2C(C(=O)c3cc4ccccc4o3)=C(O)C(=O)N2CCN(C)C)c1OC (configuration not stated)	516	-3.4% (inactive)	31% (inactive)	87.3	-49.8% (inactive)	124	0.445	-1.47	-1.27	22.7% (inactive)	-0.492 (inactive)	-4.6e-05 (inactive)	0.0034 (inactive)	0.00523 (inactive)	inactive	20.6% (inactive)	9.6% (inactive)	6.82% (inactive)
COc1ccc(/C(O)=C2\C(=O)C(=O)N(c3cc(C)on3)C2c2ccccc2OC)cc1 (configuration not stated)	515	-2.7% (inactive)	-8.1% (inactive)	103	-21.7% (inactive)	101	1.8	0.145	-0.473	19.4% (inactive)	-0.469 (inactive)	-6.5e-05 (inactive)	0.00564 (inactive)	0.0068 (inactive)	inactive	-3.34% (inactive)	8.52% (inactive)	-5.11% (inactive)
Cc1ccc(-n2c(N)c(C(N)=O)sc2=S)cc1	560	-7.1% (inactive)	-1.4% (inactive)	104	-12.7% (inactive)	146	-0.361	-1.13	1.48	-1.98% (inactive)	-0.427 (inactive)	-2.9e-05 (inactive)	0.00443 (inactive)	0.00756 (inactive)	inactive	21.1% (inactive)	2.77% (inactive)	15.4% (inactive)
Cc1cc(/C=N\O)c(C)n1-c1ccncc1	547	-1.1% (inactive)	7.2% (inactive)	92.6	-50.3% (inactive)	120	-0.413	0.337	0.578	9.82% (inactive)	-0.47 (inactive)	-0.000127 (inactive)	0.00523 (inactive)	0.00493 (inactive)	inactive	19.4% (inactive)	20.1% (inactive)	25.1% (inactive)
c1ccc(-c2ccc(C(c3ccccc3)n3ccnc3)cc2)cc1 (configuration not stated)	591	2% (inactive)	10.9% (inactive)	91.4	-58.4% (inactive)	106	-1.14	0.79	-0.101	16.8% (inactive)	-0.555 (inactive)	-3.5e-05 (inactive)	0.00412 (inactive)	0.00623 (inactive)	inactive	13.3% (inactive)	2.51% (inactive)	18.2% (inactive)
CC(=O)Nc1ccc(Oc2ccc3nc(C)[nH]c3c2)cc1	566	-6.8% (inactive)	13% (inactive)	95.6	-129% (inactive)	133	-0.271	-0.885	-1.67	13.7% (inactive)	-0.504 (inactive)	-3.4e-05 (inactive)	0.00532 (inactive)	0.00521 (inactive)	inactive	5.53% (inactive)	-8.22% (inactive)	-0.929% (inactive)
C/C(=N\O)C(=O)NCCCNCCCN(C)C	609	-2.7% (inactive)	-14.3% (inactive)	109	-42% (inactive)	115	-1.26	0.664	-0.264	-3.95% (inactive)	-0.495 (inactive)	-5.8e-05 (inactive)	0.0053 (inactive)	0.00686 (inactive)	inactive	-5.12% (inactive)	15.3% (inactive)	20.9% (inactive)
CC1(C)Cc2c(c(-c3ccccc3)nc(N3CCCC3)c2C(N)=O)CO1	496	-6% (inactive)	15.7% (inactive)	102	-130% (inactive)	142	-1.1	1.34	-0.38	-6.59% (inactive)	-0.473 (inactive)	-0.000128 (inactive)	0.0059 (inactive)	0.00451 (inactive)	inactive; toxic	-0.193% (inactive)	16.5% (inactive)	21.4% (inactive)
CCOC(=O)c1ccc(N2C(=O)CC(Sc3nnc(C)s3)C2=O)cc1 (configuration not stated)	627	-1.6% (inactive)	-10.1% (inactive)	98	-62.1% (inactive)	104	0.196	-1.44	-0.8	-5.81% (inactive)	-0.471 (inactive)	-1.4e-05 (inactive)	0.0059 (inactive)	0.00572 (inactive)	inactive	30.9% (inactive)	1.68% (inactive)	7% (inactive)
CCOc1ccc2nc(SCC(=O)Nc3ncccn3)[nH]c2c1	478	-3.6% (inactive)	-10.2% (inactive)	111	-10.6% (inactive)	138	-1.13	-0.409	1.4	1.98% (inactive)	-0.358 (inactive)	-4.6e-05 (inactive)	0.00651 (inactive)	0.00652 (inactive)	inactive	10.6% (inactive)	-10.6% (inactive)	99.1% (active)
CCN(CC)CCN1C(=O)C(=O)/C(=C(/O)c2c(C)[nH]c(C(=O)OC)c2C)C1c1ccco1 (configuration not stated)	572	-11.8% (inactive)	-5.3% (inactive)	105	26.1% (inactive)	120	-1.72	1.35	-0.00455	-11.9% (inactive)	-0.473 (inactive)	-1.4e-05 (inactive)	0.00421 (inactive)	0.00487 (inactive)	inactive	4.53% (inactive)	4.22% (inactive)	6.98% (inactive)
CC(C)(C)c1ccc(O)c(N)c1	646	-5.1% (inactive)	18.9% (inactive)	115	-65.2% (inactive)	138	0.287	-1.2	0.0324	-3.95% (inactive)	-0.526 (inactive)	-7e-05 (inactive)	0.00563 (inactive)	0.00646 (inactive)	inactive	15.7% (inactive)	8.96% (inactive)	18% (inactive)

— PubChem BioAssay
